The values below come from PubChem BioAssay (NCI).

The structures appear in SMILES notation. Compounds without any hit were thinned out: in the full panel of roughly 83,000, 20% have a hit.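 Treatment: one concentration, 48 hours, 96-well format. Scoring: percent growth, with anything below 10 considered active.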 Unmarked numbers belong to inactive results. Active and inactive are the calls of the source.

Test systems include SR leukemia; OVCAR-8 ovarian; OVCAR-5 ovarian; OVCAR-4 ovarian; SK-OV-3 ovarian; IGROV1 ovarian; OVCAR-3 ovarian; HS 578T breast; NCI/ADR-RES ovarian; RPMI-8226 leukemia.
Common to all, as to assay: NCI-60 one-dose screen, 48 h (100 = growth as untreated, 0 = no growth, -100 = all killed)
What all share (settings): 10 µM unless noted

In the case of `O=C(Cn1c2c(c3ccccc31)CCCC2)Nc1ccc(-c2nc3ccccc3s2)cc1`, the growth in the assay on SR leukemia was 88.8%; in the assay on OVCAR-8 ovarian it was 107%; in the assay on OVCAR-5 ovarian, 99.5%; in the assay with OVCAR-4 ovarian, 104%; in the assay with SK-OV-3 ovarian it was 114%; in the assay with IGROV1 ovarian, 83.8%. The growth with OVCAR-3 ovarian is 110%; in the assay on HS 578T breast, 112%; with NCI/ADR-RES ovarian, 109%.

On to `COc1cc(C(=O)n2nc(N3CCN(C)CC3)c3cc(N)ccc32)cc(OC)c1OC`, for which the growth is 13.3% with SR leukemia; 30.3% in the assay on OVCAR-8 ovarian; 50.4% in the assay with OVCAR-5 ovarian; 49.7% in the assay with OVCAR-4 ovarian; 28.1% in the assay on SK-OV-3 ovarian; 32.5% with IGROV1 ovarian. For the same compound, the growth in the assay with OVCAR-3 ovarian was 4.26% (active); in the assay with HS 578T breast, 44.5%; with NCI/ADR-RES ovarian, 67.9%.

`CC(C)n1cnc2c(=S)nc[nH]c21`: the growth in the assay with SR leukemia is 74.8%; in the assay on OVCAR-8 ovarian it was 109%; in the assay with OVCAR-5 ovarian it was 121%; with OVCAR-4 ovarian it was 124%; in the assay with SK-OV-3 ovarian it was -99.9% (active); with IGROV1 ovarian, 114%. The growth in the assay with OVCAR-3 ovarian is 105%; with HS 578T breast, 108%; with NCI/ADR-RES ovarian, 133%.

Regarding `CCOC(=O)c1c(NC(=O)c2ccc(C(C)C)cc2)sc2c(CN(C)C)c(O)ccc12`, the growth was -21.5% (active) with SR leukemia; 89.1% with OVCAR-8 ovarian; 64.1% in the assay with OVCAR-5 ovarian; 87.2% with OVCAR-4 ovarian; 99.2% with SK-OV-3 ovarian; 72.5% with IGROV1 ovarian. Also, the growth is 96.1% in the assay on OVCAR-3 ovarian, 86.2% in the assay on HS 578T breast and 72.6% with NCI/ADR-RES ovarian.

Take `COC(=O)c1cc(-c2ccc(S(C)(=O)=O)cc2)[nH]c1N/N=C/c1c(Cl)cccc1Cl`: the growth in the assay on SR leukemia was -12.3% (active); with OVCAR-8 ovarian, 29.7%; in the assay on OVCAR-5 ovarian, 42.6%; in the assay on OVCAR-4 ovarian, 59.6%; in the assay on SK-OV-3 ovarian it was 29.2%; in the assay with IGROV1 ovarian it was -43.6% (active). The values for the growth with OVCAR-3 ovarian and in the assay on HS 578T breast were -33.6% (active) and -30.1% (active), respectively.

Regarding `CCOc1ccc(NC(=O)CSc2oc(-c3ccccc3)nc2S(=O)(=O)c2ccc(F)cc2)cc1`, the growth was 69.8% in the assay with SR leukemia; 49.5% in the assay on OVCAR-8 ovarian; 103% with OVCAR-5 ovarian; 66.1% in the assay with OVCAR-4 ovarian; 77.5% with SK-OV-3 ovarian; 94.8% in the assay with IGROV1 ovarian. In addition, the growth in the assay on OVCAR-3 ovarian is 64.9%; with HS 578T breast, 74.2%; in the assay with NCI/ADR-RES ovarian it was 67.3%.

Consider `CCCCNc1ccc(C#N)c(OCCN(CC)CC)c1`, for which the growth is 93.8% with SR leukemia; 100% with OVCAR-8 ovarian; 97.4% in the assay with OVCAR-5 ovarian; 105% with OVCAR-4 ovarian; 102% with SK-OV-3 ovarian; 105% in the assay on IGROV1 ovarian. For the same compound, the results for the growth with OVCAR-3 ovarian, with HS 578T breast and with NCI/ADR-RES ovarian were 109%, 123% and 98.4%, respectively.

Take `COc1ccc(C(=O)Nc2ncc(Cc3ccc(F)cc3)s2)cc1`: the growth is 11.1% with SR leukemia; 27.6% in the assay on OVCAR-8 ovarian; 29.6% with OVCAR-5 ovarian; 48.9% with OVCAR-4 ovarian; 44.6% in the assay on SK-OV-3 ovarian; 18.3% in the assay with IGROV1 ovarian. The figures for the growth in the assay on OVCAR-3 ovarian, in the assay on HS 578T breast and in the assay on NCI/ADR-RES ovarian were -22.2% (active), 31.7% and 7.08% (active), respectively.

Regarding `S=C(Nc1ccc(-c2nc(N3CCOCC3)c3cccn3n2)cc1)Nc1cccnc1`, the growth was 36.7% in the assay on SR leukemia; 14.8% in the assay with OVCAR-8 ovarian; 35.2% in the assay on OVCAR-5 ovarian; 43.2% with OVCAR-4 ovarian; 21.5% in the assay with SK-OV-3 ovarian; 11% in the assay on IGROV1 ovarian. Also, the growth in the assay on OVCAR-3 ovarian is 39.6%; in the assay with HS 578T breast, 12.8%; in the assay with NCI/ADR-RES ovarian, 26.3%.

As to `CCN(CC)CCSc1nc(-c2ccccc2)c(C#N)c(=O)[nH]1`, the growth was 92.3% in the assay with SR leukemia; 111% in the assay on OVCAR-8 ovarian; 108% with OVCAR-5 ovarian; 154% with OVCAR-4 ovarian; 90.8% in the assay on SK-OV-3 ovarian; 117% in the assay with IGROV1 ovarian. In addition, the figures for the growth in the assay on OVCAR-3 ovarian, in the assay on HS 578T breast and in the assay on NCI/ADR-RES ovarian were 116%, 63.5% and 58%, respectively.

Take `O=C(c1ccc(-c2ccccc2)cc1)c1ccc([N+](=O)[O-])cc1`: the growth with SR leukemia is 86.8%; in the assay with OVCAR-8 ovarian, 104%; in the assay with OVCAR-5 ovarian, 120%; in the assay on OVCAR-4 ovarian, 105%; in the assay with SK-OV-3 ovarian, -100% (active); with IGROV1 ovarian, 101%. Moreover, the growth in the assay on HS 578T breast is 110%; in the assay with NCI/ADR-RES ovarian, 114%.

Consider `O=C(CSc1nnc2n1S(=O)(=O)c1ccccc1N2c1ccccc1)Nc1nc2ccc(F)cc2s1`, for which the growth was 62.9% in the assay with SR leukemia; 76.5% with RPMI-8226 leukemia; 84.9% in the assay with OVCAR-8 ovarian; 99.5% in the assay on OVCAR-4 ovarian; 108% with SK-OV-3 ovarian; 106% in the assay with OVCAR-3 ovarian. Further, the growth with HS 578T breast was 101%; in the assay on NCI/ADR-RES ovarian, 92.8%.

In the case of `OCCCC1CCN(C(Cc2ccccc2)c2ccccc2)CC1` (stereo not drawn), the growth in the assay with SR leukemia was 120%; in the assay with OVCAR-8 ovarian it was 98.5%; with OVCAR-5 ovarian, 60.2%; with OVCAR-4 ovarian, 92.3%; with SK-OV-3 ovarian, 84.9%; in the assay on IGROV1 ovarian, 96.8%. For the same compound, the growth in the assay on HS 578T breast was 101%; in the assay with NCI/ADR-RES ovarian it was 93.9%.
